# Bioassay records: PubChem, Broad Institute
# This excerpt belongs to a sample that is enriched for hits.
# CD40 NFkB inh: CD40 pathway inhibition in BL2 cells. inhibition, % at 10 µM. BL2 NF-kB luciferase reporter, CD40L-induced, 4 h. 0.94% of 83,000 active;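 active = mean inhibition of at least 50% with a set share of replicates also reaching that level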;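 also: 0% = neutral control wells and 100% = IKK inhibitor VII at 50 µM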
# * hit, by the source's call; [ ] = remark or other dose.
SMILES,CD40 NFkB inh
CC1OC(OC2CC(O)C3(CO)C4C(O)CC5(C)C(C6=CC(=O)OC6)CCC5(O)C4CCC3(O)C2)C(O)C(O)C1O (configuration not stated),73*[25 µM]
COc1ccc2c(CCN)c[nH]c2c1,-3
O=C1CCCN1C(=O)c1cncc(Br)c1,3
O=C(NP(=O)(N1CC1)N1CC1)c1cc(I)ccc1I,5
O=C(c1ccc(Cl)cc1)C1CCCN(Cc2cccc3cccnc23)C1 (configuration not stated),17
CC1CC(C)(O)CC(C(O)CC2CC(=O)NC(=O)C2)C1=O (configuration not stated),96*
CC(=O)OC1CC2(O)C3CCC4CC(O)CCC4(C)C3CCC2(C)C1C1=CC(=O)OC1 (configuration not stated),75*
CC1CCOC(=O)C=CC=CC(=O)OC2CC3OC4C5OC5(C)C(O)CC4(COC(=O)C1O)C2(C)C31CO1 (configuration not stated),95*
C[C@H]1CCCC(=O)CCCCCc2cc(O)cc(O)c2C(=O)O1,44
O=[N+]([O-])c1ccc(C(c2ccc([N+](=O)[O-])cc2)c2ccc([N+](=O)[O-])cc2)cc1,18
COc1ccc2[nH]cc(CCN)c2c1,-4
CCCC1(CC(C)CC)C(=O)NC(=O)NC1=O (configuration not stated),3
CN(C)Cc1c[nH]c2ccc([N+](=O)[O-])cc12,5
CCCCn1c(N)c(C(=O)NCCN2CCOCC2)c2nc3ccccc3nc21,3
CC1([N+](=O)[O-])COP(=O)(Nc2ccccc2F)OC1 (configuration not stated),4
CCOP(=O)(CCP(=O)(OCC)OCC)OCC.C[CH2][Sn]([Cl])([Cl])[CH2]C,59*
Cc1cc(C)c2c(c1)-c1cc(C)nn1C(c1cccnc1)N2 (configuration not stated),7
CCOC(=O)c1c(C)n(COCCO)c2ccc(O)cc12,5
c1ccc2cc(C3N4CCCN34)ccc2c1 (configuration not stated),-4
COc1ccc(-c2ccc(OC)c(OC)c2OC)cc1,3
O=C1CC[C@@]2(O)[C@H]3Cc4ccc(O)c5c4[C@@]2(CCN3CC2CC2)[C@H]1O5,-6
CC(C)c1ccc(C(c2c(O)c3ccccc3oc2=O)c2c(O)c3ccccc3oc2=O)cc1,18
COC(=O)C12OCC34C(CC5C(C)=C(O)C(=O)CC5(C)C3C(O)C1O)OC(=O)C(OC(=O)/C=C(\C)C(C)C)C24 (configuration not stated),92*
COc1ccc(F)cc1C(=O)C1CCCN(Cc2cnc(C)s2)C1 (configuration not stated),12
COc1cc2c(c(OC)c1OC)-c1ccc(O)cc1C(NC(C)=O)CC2 (configuration not stated),-3
SMILES,CD40 NFkB inh
O=C(Cc1ccccn1)N1CCCCN2[C@H](CO)[C@@H](c3ccc(Br)cc3)[C@H]2C1,6[25 µM]
OC(C#CCN1CCOCC1)(c1ccccc1)C1CCCC1 (configuration not stated),4
COC(=O)c1c(C)[nH]c(C(=O)C(C)[N+]23CCN(CC2)CC3)c1C (configuration not stated),8
N#Cc1c(Br)n(C2OC(CO)C(O)C2O)c2ncnc(N)c12 (configuration not stated),83*
CCC(=O)N1[C@@H]2Cn3c(ccc(C4=CCCC4)c3=O)[C@H]1[C@@H](C(=O)OC)[C@@H]2CO,-7[25 µM]
Cc1ccc(OC(=O)N(C)C[C@@H]2OCc3ccccc3-c3c(n(C)c4ccccc34)C(=O)N([C@@H](C)CO)C[C@H]2C)cc1,55*[25 µM]
COc1ccc2cc(C(=O)C3CCCN(C4CCOCC4)C3)ccc2c1 (configuration not stated),22
C/C=C/c1ccc(C2[C@H]3CNC[C@@H]2N3CC2CC2)cc1 (some centres not stated),-5[25 µM]
CCCNC(=O)Cn1cnc2sc(C(=O)N3CCC4(CC3)OCCO4)c(C)c2c1=O,2
COC(=O)C1=C(C(=O)OC)C2OC1c1cc3ccccc3cc12,103*
c1ccc(Cn2ccnc2)cc1,1
CC12CCC3C(CCC4(O)CC(O)CCC34C=NO)C1(O)CCC2C1=COC(=O)C1 (configuration not stated),56*
O=C(Cc1ccccc1)N1CCN(CC2CC=CCC2)CC1 (configuration not stated),-5
CC(=O)C1CCC2C3CCC4CC(O)CCC4(C)C3CCC12C#N (configuration not stated),1
Cc1nn(-c2ccccc2)c2c1CC1(C(=O)N(C)C(=O)N(C)C1=O)C1CCCCN21 (configuration not stated),7
O=C1NC2C(=CC(O)C(O)C2O)c2cc3c(c(O)c21)OCO3 (configuration not stated),108*
S=C1NCCN1,21
NNC(=O)c1ccc(Cl)cc1,-104
O=C(O)c1nn(Cc2ccc(Cl)cc2)c2ccccc12,8
CCC1(c2ccccc2)C(=O)N(COC)C(=O)N(COC)C1=O,8
NCC(CC(=O)O)C1CCCCC1 (configuration not stated),8
COc1ccccc1CN1[C@H](CO)[C@H](c2ccccc2)C12CN(C(=O)Cc1ccccc1)C2,20[25 µM]
COC(=O)[C@H]1[C@H](CO)[C@H]2Cn3c(ccc(-c4cccc(C(=O)N(C)C)c4)c3=O)[C@@H]1N2CC1CC1,-2[25 µM]
COc1cc(C2c3cc4c(cc3CC3COC(=O)C32)OCO4)cc(OC)c1O (configuration not stated),-45
CCN(CC)CCC(=O)O[C@H]1CC[C@]2(C)C3CC[C@@]4(C)C(CC[C@]4(C)O)C3CC[C@H]2C1 (some centres not stated),13
SMILES,CD40 NFkB inh
C[C@@H]1CN([C@H](C)CO)C(=O)CCCn2nncc2CO[C@@H]1CN(C)C(=O)Oc1ccccc1,0
CC1=CC2OC3CC4OC(=O)C=CC=CC(=O)OCCC(C)C(O)C(=O)OCC2(CC1O)C4(C)C31CO1 (configuration not stated),103*
CC12CCC3C(CCC4C(=O)C(=O)CCC43C)C1CCC2=O (configuration not stated),4[25 µM]
COc1ccc(CC2C(=O)NC(C)C(=O)N(C)C3C(=O)N(C)C(Cc4ccc(O)c(c4)Oc4ccc(cc4)C3O)C(=O)NC(C)C(=O)NC(C)C(=O)N2C)cc1 (configuration not stated),124*
O=C1CNC[C@@H]2[C@@H](c3ccc(Br)cc3)[C@@H](CO)N12,0[25 µM]
NNC(=O)c1ccc(O)cc1,-28
CC1CC(C)CC(C)C(O)C(C#N)=CC=CCC(C2CCCC2C(=O)O)OC(=O)CC(O)C(C)C1 (configuration not stated),94*
CC[C@]12C=CCN3CCC4(c5cc(Br)c(OC)cc5N(C)C4[C@@](O)(C(=O)OC)[C@@H]1OC(C)=O)C32 (some centres not stated),0
COc1ccccc1CCNCc1ccc(OC)c(OC)c1OC,9
CCNC(=O)[C@H]1O[C@@H](n2cnc3c(N)ncnc32)[C@H](O)[C@@H]1O,3
COc1ccc(OC)c([C@@H](O)[C@H](C)NC(C)(C)C)c1,-5
CN1c2ccc(Br)cc2[C@@H]2NCC[C@@H]2[C@@H]1CO,-10[25 µM]
O=C(CCn1c(=O)oc2ccccc21)N1CCC2(CC1)OCCO2,-21
C/C=C/c1ccc(C2[C@H]3CNC[C@@H]2N3CC2CCCCC2)cc1 (some centres not stated),-1
COc1ccc(OC)c(CC(=O)O)c1,4
CC1C(c2ccccc2)OCCN1C (configuration not stated),1
COCCNC(=O)Cn1cc(C(=O)c2ccccc2F)c2ccccc21,1
Cc1ccc(CS(=O)(=O)Cc2ccc(C(=O)N3CCC4(CC3)OCCO4)o2)cc1,-2
O=C(O)C[C@H]1CC[C@@H]2NC[C@H](O)COC[C@H]2O1,-1[25 µM]
O=C1CNC[C@H]2[C@H](c3ccc(Br)cc3)[C@@H](CO)N12,-6[25 µM]
